Laboratory results published in the supplement of paper PMC11732987, “Enantioselective OTUD7B fragment discovery through chemoproteomics screening and high-throughput optimisation” (Communications Chemistry, 2025).

What was measured:
Assay in all cases: log2 ratio of Biotin-Ahx-Ub-VS probe labelling (fragment/DMSO); higher = less target engagement (more negative = stronger competition), active = hit call of the paper (q ≤ 0.05, log2 ratio ≤ -1)
Conditions in all cases: compound concentration: 200 uM; treatment time: 3 h
[1] = target: USP34 (UniProt Q70CQ2)
Procedure, shortened: (§1)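 Labelling with Biotin-Ahx-Ub-VS (0.5 µM final, 1 h) followed a 3 h triplicate treatment of HEK293T lysate (495 µg per sample, Tris/CHAPS/IGEPAL buffer with protease inhibitors) with fragment at 200 µM or vehicle. Labelled DUBs were NeutrAvidin-enriched, digested with LysC and trypsin, and run by diaPASEF LC-MS/MS. The values, average log2 fragment/vehicle ratios by unpaired t-test, come from global-median-normalised Spectronaut label-free quantities. Proteins with ≥2 unique peptides were used.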

[2] = target: T1, USP36 (UniProt Q9P275)
T1 sequence (whole entry): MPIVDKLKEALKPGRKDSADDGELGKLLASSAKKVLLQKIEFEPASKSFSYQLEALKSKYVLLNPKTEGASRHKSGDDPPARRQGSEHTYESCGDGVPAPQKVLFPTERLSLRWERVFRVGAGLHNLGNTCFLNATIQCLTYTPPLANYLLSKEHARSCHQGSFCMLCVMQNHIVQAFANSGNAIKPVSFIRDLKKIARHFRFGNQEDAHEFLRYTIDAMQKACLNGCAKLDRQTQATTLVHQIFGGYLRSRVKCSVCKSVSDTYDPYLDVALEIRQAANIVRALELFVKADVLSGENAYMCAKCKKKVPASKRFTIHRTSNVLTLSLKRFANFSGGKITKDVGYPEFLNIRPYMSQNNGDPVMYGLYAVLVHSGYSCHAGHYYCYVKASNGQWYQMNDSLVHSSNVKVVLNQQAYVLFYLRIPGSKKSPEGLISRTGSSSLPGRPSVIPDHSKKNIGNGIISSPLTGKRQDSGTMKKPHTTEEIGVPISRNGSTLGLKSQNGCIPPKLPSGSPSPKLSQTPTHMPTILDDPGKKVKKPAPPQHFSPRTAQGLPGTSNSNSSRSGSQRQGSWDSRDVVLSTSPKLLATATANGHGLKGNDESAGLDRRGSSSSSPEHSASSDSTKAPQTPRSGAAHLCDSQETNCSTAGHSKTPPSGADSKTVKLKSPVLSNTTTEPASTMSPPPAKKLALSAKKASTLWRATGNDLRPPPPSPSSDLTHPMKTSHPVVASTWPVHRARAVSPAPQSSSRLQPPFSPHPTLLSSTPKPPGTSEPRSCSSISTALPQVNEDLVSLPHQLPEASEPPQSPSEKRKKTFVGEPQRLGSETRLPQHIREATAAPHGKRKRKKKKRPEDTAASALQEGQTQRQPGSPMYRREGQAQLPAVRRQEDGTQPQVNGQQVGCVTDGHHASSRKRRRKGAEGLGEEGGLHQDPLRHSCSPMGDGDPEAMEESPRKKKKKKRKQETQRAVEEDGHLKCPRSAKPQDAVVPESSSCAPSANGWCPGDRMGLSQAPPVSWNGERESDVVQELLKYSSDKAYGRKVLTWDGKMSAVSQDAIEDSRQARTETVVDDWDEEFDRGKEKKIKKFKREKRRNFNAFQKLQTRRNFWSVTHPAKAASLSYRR
Procedure, shortened: as §1

[3] = target: T2, USP38 (UniProt Q8NB14)
T2 sequence (whole entry): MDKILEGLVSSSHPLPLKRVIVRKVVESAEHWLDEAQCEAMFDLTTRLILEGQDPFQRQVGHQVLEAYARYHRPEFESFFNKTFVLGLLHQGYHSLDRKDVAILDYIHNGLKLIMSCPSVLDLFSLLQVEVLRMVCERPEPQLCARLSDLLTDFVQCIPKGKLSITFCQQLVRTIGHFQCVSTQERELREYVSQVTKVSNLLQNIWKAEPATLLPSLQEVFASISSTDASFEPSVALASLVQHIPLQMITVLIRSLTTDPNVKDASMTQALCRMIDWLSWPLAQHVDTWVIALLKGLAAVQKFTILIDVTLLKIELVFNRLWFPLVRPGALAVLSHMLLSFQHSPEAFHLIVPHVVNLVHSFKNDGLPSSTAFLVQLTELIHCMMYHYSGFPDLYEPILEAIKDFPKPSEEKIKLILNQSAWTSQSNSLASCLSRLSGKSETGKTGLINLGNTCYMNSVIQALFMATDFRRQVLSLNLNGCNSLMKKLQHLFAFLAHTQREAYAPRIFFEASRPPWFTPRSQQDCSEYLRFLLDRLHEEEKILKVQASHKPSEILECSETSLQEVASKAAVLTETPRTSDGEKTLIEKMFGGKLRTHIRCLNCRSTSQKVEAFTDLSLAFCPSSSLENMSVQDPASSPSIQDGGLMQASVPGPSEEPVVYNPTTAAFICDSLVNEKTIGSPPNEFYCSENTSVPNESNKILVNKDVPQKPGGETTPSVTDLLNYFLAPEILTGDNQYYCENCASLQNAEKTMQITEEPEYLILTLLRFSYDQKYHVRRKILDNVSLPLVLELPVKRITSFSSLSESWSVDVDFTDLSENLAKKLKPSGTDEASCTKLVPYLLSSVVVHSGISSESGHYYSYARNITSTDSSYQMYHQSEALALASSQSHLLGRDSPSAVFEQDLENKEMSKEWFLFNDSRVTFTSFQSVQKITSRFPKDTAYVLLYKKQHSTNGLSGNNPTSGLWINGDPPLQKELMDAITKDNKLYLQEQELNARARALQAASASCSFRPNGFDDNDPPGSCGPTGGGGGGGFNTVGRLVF
Procedure, shortened: as §1

[4] = target: T3, USP39 (UniProt Q53GS9)
T3 sequence (whole entry): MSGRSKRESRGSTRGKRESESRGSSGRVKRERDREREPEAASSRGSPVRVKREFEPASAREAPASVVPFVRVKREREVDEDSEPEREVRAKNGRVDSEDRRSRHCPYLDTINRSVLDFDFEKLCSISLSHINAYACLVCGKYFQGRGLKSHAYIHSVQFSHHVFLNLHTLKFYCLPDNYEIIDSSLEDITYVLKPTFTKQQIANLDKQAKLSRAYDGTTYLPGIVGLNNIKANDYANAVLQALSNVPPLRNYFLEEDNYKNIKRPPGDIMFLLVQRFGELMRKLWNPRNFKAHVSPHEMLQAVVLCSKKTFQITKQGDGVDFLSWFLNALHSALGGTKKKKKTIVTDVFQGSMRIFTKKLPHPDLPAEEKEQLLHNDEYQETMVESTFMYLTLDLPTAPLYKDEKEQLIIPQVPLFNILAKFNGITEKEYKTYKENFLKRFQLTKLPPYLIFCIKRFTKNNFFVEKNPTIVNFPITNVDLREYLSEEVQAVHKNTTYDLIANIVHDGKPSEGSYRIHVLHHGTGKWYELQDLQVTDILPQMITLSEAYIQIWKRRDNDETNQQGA
Procedure, shortened: as §1

[5] = target: T4, USP4 (UniProt Q13107)
T4 sequence (whole entry): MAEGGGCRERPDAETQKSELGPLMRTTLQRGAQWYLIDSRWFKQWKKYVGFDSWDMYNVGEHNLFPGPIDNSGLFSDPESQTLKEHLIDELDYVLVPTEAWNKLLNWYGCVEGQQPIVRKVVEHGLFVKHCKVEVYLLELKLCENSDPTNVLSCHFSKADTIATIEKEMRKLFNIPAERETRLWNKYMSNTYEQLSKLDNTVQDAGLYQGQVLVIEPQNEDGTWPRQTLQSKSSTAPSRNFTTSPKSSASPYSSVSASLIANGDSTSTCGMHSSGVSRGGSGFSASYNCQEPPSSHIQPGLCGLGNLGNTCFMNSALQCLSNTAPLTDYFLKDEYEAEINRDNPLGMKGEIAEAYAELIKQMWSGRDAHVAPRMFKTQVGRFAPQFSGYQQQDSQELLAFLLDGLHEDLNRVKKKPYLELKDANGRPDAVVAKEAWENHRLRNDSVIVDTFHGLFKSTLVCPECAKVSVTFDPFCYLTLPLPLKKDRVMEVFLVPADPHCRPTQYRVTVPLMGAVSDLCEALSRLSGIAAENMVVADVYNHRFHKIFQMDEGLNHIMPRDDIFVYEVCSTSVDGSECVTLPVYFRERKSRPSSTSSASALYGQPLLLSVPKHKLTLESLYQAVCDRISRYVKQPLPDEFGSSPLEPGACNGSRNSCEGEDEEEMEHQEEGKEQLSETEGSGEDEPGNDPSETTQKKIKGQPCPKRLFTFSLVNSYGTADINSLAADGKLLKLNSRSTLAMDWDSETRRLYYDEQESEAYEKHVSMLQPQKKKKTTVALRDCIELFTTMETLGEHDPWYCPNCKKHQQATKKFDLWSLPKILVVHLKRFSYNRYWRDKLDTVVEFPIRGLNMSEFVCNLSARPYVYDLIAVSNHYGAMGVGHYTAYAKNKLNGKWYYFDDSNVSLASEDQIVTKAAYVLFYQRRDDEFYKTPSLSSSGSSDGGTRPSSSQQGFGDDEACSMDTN
Procedure, shortened: as §1

Measured: log2 ratio of Biotin-Ahx-Ub-VS probe labelling

Chain of USP34 (Q70CQ2 whole entry, the tested form may be a part): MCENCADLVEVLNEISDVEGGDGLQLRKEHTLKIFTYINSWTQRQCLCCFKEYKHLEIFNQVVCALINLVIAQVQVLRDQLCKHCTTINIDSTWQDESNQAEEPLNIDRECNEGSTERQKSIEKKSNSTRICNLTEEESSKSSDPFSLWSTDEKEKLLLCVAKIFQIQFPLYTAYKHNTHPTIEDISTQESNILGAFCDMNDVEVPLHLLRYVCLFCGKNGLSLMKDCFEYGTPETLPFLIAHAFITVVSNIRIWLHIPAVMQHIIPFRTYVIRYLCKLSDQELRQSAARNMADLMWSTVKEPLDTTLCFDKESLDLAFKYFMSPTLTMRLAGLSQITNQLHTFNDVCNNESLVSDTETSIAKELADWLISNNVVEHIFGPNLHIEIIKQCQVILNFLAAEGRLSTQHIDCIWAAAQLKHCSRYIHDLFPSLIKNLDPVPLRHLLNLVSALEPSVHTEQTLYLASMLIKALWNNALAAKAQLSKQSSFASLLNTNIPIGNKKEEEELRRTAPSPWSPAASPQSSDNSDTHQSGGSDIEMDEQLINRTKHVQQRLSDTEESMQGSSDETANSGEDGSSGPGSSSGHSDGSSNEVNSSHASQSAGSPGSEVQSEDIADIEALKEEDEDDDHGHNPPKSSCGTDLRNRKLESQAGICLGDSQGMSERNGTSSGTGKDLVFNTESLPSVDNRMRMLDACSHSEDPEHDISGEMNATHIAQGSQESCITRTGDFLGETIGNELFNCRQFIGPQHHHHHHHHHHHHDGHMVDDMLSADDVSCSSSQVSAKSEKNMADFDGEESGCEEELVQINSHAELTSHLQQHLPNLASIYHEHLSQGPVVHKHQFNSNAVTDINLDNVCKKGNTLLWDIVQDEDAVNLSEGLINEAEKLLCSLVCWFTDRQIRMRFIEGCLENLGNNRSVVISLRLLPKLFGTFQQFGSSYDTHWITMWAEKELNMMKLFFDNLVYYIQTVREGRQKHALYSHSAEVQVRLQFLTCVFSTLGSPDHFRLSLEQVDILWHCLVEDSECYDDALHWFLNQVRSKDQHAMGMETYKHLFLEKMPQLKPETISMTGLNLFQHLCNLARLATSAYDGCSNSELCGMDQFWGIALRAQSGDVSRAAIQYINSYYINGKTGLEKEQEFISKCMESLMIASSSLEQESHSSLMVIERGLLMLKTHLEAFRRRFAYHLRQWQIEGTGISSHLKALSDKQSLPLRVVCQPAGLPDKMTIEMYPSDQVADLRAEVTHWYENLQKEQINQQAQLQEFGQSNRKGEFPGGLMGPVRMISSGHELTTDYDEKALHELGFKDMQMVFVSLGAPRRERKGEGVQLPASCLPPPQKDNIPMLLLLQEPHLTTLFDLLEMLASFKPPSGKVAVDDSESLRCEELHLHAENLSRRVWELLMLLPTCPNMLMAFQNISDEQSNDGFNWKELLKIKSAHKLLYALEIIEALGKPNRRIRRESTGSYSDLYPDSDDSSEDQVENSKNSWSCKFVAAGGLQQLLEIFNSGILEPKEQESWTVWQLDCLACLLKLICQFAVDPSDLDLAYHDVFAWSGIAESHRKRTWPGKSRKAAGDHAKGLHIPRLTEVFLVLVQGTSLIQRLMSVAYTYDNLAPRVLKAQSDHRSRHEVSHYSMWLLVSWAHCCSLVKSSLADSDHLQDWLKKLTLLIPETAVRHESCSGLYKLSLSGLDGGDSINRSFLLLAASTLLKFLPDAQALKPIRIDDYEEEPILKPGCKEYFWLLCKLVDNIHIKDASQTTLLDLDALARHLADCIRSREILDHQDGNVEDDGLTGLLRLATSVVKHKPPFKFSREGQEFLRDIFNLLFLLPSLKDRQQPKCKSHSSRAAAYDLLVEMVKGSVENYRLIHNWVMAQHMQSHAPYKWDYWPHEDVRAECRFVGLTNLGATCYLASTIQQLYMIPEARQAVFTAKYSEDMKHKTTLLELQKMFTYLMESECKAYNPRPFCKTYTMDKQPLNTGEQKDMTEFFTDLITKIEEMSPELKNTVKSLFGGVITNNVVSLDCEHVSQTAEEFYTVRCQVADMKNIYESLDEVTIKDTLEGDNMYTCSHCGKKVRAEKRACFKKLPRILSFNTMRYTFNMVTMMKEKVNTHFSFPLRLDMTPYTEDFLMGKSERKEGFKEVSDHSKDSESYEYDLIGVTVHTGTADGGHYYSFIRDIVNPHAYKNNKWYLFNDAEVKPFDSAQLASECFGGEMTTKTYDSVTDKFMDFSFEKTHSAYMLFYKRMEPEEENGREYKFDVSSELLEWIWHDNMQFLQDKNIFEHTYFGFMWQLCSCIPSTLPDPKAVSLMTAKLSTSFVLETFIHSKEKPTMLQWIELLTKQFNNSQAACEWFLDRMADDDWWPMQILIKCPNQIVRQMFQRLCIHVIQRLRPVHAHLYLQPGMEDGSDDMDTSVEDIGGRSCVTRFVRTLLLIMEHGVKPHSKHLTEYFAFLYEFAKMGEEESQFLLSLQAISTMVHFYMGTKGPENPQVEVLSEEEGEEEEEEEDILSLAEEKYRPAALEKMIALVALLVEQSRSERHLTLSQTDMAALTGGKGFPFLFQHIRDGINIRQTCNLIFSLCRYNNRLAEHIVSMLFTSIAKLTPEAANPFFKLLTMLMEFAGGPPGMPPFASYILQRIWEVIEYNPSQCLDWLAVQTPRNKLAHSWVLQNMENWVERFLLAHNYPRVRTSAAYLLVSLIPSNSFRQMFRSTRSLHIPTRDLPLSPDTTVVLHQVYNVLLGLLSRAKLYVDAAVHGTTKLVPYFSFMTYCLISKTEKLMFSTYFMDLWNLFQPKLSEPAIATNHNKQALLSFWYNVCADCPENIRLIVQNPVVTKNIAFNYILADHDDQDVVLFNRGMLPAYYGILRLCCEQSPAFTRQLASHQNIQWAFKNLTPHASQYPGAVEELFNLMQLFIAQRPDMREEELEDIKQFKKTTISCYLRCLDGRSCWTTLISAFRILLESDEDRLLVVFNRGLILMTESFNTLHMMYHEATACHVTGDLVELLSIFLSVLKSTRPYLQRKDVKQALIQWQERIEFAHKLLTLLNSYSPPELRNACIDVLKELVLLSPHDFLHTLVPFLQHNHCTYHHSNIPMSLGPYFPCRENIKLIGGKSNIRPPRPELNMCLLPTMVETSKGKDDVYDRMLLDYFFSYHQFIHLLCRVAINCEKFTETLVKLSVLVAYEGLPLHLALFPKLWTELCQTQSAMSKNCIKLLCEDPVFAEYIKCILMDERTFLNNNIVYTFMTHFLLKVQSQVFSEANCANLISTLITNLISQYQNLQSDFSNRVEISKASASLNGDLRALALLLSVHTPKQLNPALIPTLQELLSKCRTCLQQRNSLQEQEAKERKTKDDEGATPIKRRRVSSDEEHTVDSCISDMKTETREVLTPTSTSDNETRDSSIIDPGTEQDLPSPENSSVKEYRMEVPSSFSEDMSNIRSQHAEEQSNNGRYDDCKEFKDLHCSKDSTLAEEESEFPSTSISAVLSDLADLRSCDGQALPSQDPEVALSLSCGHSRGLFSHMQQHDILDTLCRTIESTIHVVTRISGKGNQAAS

O=C(CCl)Nc1cc2c(cc1Cl)OCCO2
inactive: [1] -0.393 | [2] 0.206 | [3] -0.183 | [4] -0.137 | [5] 0.122
